This passage reports growth inhibition results from PubChem BioAssay (NCI).

About 79,000 compounds went through this panel and 15% of them were active in at least one assay; those are over-represented in the sample as a whole. Active and inactive are the calls of the source. Rule as the data show it: active = growth inhibition above about 70%; inactive = the rest.

This assay in a line: NCI Yeast Anticancer Drug Screen. Data for the mec2-1 strain (AID 157). The note with it: S. cerevisiae mec2-1 strain, at 11.0 µM, stronger effect = higher value. In short, it runs like this:
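Cells of the genetically defined mec2-1 yeast strain are incubated with test compound. Inhibition of growth is calculated against vehicle-treated controls.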
`CCCc1cc(C(=O)OCC)cc(CCC)c1O`: the growth inhibition is -13% (inactive). With `CC(C)[N+]([O-])(CCCNc1c2ccccc2nc2cccc([N+](=O)[O-])c12)C(C)C` the figure was 96% (active); with `COc1cc2c3c(cccc3c1)C(=O)N(CCN(C)C)C2=O`, -23% (inactive); with `NC(=O)NN=C(CS)CS`, 6% (inactive). For `Cc1ccc(NC(=O)/C(Cl)=C(\Cl)C(=O)O)cc1C`, the growth inhibition is 24% (inactive).

Take `CCN(CC)CC[n+]1ccc2c(C)c3[nH]c4ccc(O)cc4c3c(C)c2c1`: the growth inhibition is 9% (inactive). For the compound `CC(CC(C)(C)[N+](C)(C)C)[N+](C)(C)C` (stereo not given), the growth inhibition was -4% (inactive).

As to `COc1ccc(OC)c2cc3ccccc3cc12`, the growth inhibition was -6% (inactive). For `Nc1ncncc1C(C1=C(O)COC1=O)C1=C(O)COC1=O`, the growth inhibition was 8% (inactive). For the compound `CSC1=NNC(SC)=NN1`, the growth inhibition was 15% (inactive). Consider `Cc1c(Cl)ccc2c1S(=O)(=O)c1cccc(Cl)c1-2`, for which the growth inhibition is -32% (inactive). With `[O-][n+]1c2ccc(O)cc2nc2ccc(Cl)cc21` the figure was 25% (inactive); with `COc1ccc2ccc3ccccc3c2c1C=O`, -6% (inactive). With `Nc1ccc2c(c1)C(=O)c1cccc(N)c1C2=O` the figure was 38% (inactive); with `O=C(c1ccc(Cl)cc1Cl)C(Cl)Cl`, -9% (inactive).

Regarding `COc1cc(C(=O)/C=C/c2ccccc2O)ccc1O`, the growth inhibition is 99% (active). With `O=Cc1cccc2ccc3ccccc3c12` the figure was 1% (inactive); with `O=C(Nc1ccc(Cl)cc1)OCC#CCCl`, 4% (inactive). For the compound `Cn1ccnc1Oc1ccc(Cl)cc1`, the growth inhibition was 4% (inactive). With `c1ccc2c(c1)C(=NCCCN1CCCCCC1)c1cccn1-2` the figure was 4% (inactive).
